Assay [1] can be described thus: cAMP Responsive Elements (CRE) small molecule antagonists, cell-based qHTS assay: qHTS cell viability counter screen (AID 2060913). Further: nearly all actives have a fitted effect of over 40% in size. In short, it runs like this: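 CRE-bla HEK293T cells were seeded in assay medium with 10% dialyzed FBS, incubated 18 hrs at 37 C, then exposed to compounds plus 0.25 uM final NKH477 for 3 hrs. Viability was read by CellTiter-Glo luminescence after 30 min, in the same wells.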

The nature of assay [2]: cAMP Responsive Elements (CRE) small molecule agonists, cell-based qHTS assay: qHTS cell viability counter screen (AID 2060914). Further: nearly all actives have a fitted effect of over 50% in size. In short, it runs like this:
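In the same wells as the reporter read, viability of CRE-bla HEK 293T cells was quantified by CellTiter-Glo luminescence after a 3 h compound exposure.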

60 compounds from PubChem BioAssay (Tox21) can be followed below.

Records with an inconclusive call do not appear. Where a call stands in place of a potency, no number is given. Active and inactive are the calls of the source. The call rests on the fitted dose curve; in most records, active means well fitted cell-killing curve with a large enough effect in the repeat runs; inconclusive means weak or mixed curves, or effect the other way; inactive means flat fitted curve, though single readings scatter.

For `c1ccc2c(c1)cc1ccc3cccc4ccc2c1c34`, the Potency result in assay [1] and in assay [2] was “inactive” in each case.
On to `CCCCn1cc[n+](C)c1`, for which the Potency result in assay [1] and in assay [2] was “inactive” each time.
Consider `CC(O)CN(CC(C)O)CC(C)O` (stereo not given), for which the Potency entry in assay [1] and in assay [2] was “inactive” throughout.
For the compound `O=C([O-])c1ccccn1.O=C([O-])c1ccccn1.O=C([O-])c1ccccn1.[Cr+3]`, the Potency entry in assay [1] and in assay [2] was “inactive” in each case.
As to `CC1(C)[C@H](C=C(Cl)Cl)[C@@H]1C(=O)O[C@@H](C#N)c1cccc(Oc2ccccc2)c1`, the Potency entry in assay [1] and in assay [2] was “inactive” in each case.
For the compound `O=C1CCCO1`, the Potency result in assay [1] and in assay [2] was “inactive” each time.
Regarding `CC(C)(N)Cc1ccc(Cl)cc1`, the Potency result in assay [1] and in assay [2] was “inactive” throughout.
For `O=C(O)c1ccccc1O`, the Potency entry in assay [1] and in assay [2] was “inactive” each time.
Regarding `CCNc1nc(Cl)nc(NC(C)(C)C)n1`, the Potency entry in assay [1] and in assay [2] was “inactive” in each case.
On to `CCCCOCCOC(C)=O`, for which the Potency entry in assay [1] and in assay [2] was “inactive” throughout.
Consider `O=C1CC(=O)NC(=O)N1`, for which the Potency result in assay [1] and in assay [2] was “inactive” in each case.
`C=CCOC(C)=O`: the Potency entry in assay [1] and in assay [2] was “inactive” in each case.
Consider `C[C@@H](N)[C@@H](O)c1ccccc1`, for which the Potency result in assay [1] and in assay [2] was “inactive” throughout.
In the case of `COc1ccc2[nH]cc(CCN(C(C)C)C(C)C)c2c1`, the Potency result in assay [1] and in assay [2] was “inactive” throughout.
`Cc1ccc2cc3c(ccc4ccccc43)c3c2c1CC3`: the Potency result in assay [1] and in assay [2] was “inactive” each time.
For `Nc1ccc([As](=O)(O)O)cc1`, the Potency entry in assay [1] and in assay [2] was “inactive” in each case.
In the case of `CCCCN=C=O`, the Potency result in assay [1] and in assay [2] was “inactive” throughout.
For the compound `CC(=O)Nc1cc([As](=O)(O)O)ccc1O`, the Potency result in assay [1] and in assay [2] was “inactive” in each case.
Regarding `CCCCCCCCCCCC(=O)O`, the Potency result in assay [1] and in assay [2] was “inactive” throughout.
Take `C=C(Cl)CCl`: the Potency result in assay [1] and in assay [2] was “inactive” each time.
As for `Clc1cc(C(Cl)(Cl)Cl)cnc1Cl`, the Potency result in assay [1] and in assay [2] was “inactive” each time.
As to `CCOC(=O)Cc1ccccc1`, the Potency entry in assay [1] and in assay [2] was “inactive” in each case.
For the compound `N#Cc1cccnc1`, the Potency result in assay [1] and in assay [2] was “inactive” each time.
As to `C=CCN(CC=C)C(=O)C(Cl)Cl`, the Potency result in assay [1] and in assay [2] was “inactive” throughout.
On to `COc1ccc(CN2CCNCC2)c(OC)c1OC`, for which the Potency result in assay [1] and in assay [2] was “inactive” in each case.
As to `CCN(C(C)=O)c1cccc(-c2ccnc3c(C#N)cnn23)c1`, the Potency result in assay [1] and in assay [2] was “inactive” throughout.
Turning to `c1cc2c3c(cccc3c1)CC2`, the Potency entry in assay [1] and in assay [2] was “inactive” throughout.
Turning to `CN(C)C(=O)Nc1cccc(OC(=O)NC(C)(C)C)c1`, the Potency result in assay [1] and in assay [2] was “inactive” in each case.
Regarding `COc1cc(CCN)cc(OC)c1OC`, the Potency entry in assay [1] and in assay [2] was “inactive” throughout.
As for `c1ccc2c(c1)Nc1ccccc1S2`, the Potency result in assay [1] and in assay [2] was “inactive” each time.
Consider `O=[N+]([O-])c1ccc(CBr)cc1`, for which the Potency entry in assay [1] and in assay [2] was “inactive” throughout.
With `CC(O)CN1CCN(CC(=O)[O-])CCN(CC(=O)[O-])CCN(CC(=O)[O-])CC1.[Gd+3]` (stereo not given), the Potency entry in assay [1] and in assay [2] was “inactive” each time.
In the case of `CN1CCC(N(Cc2ccccc2)c2ccccc2)CC1`, the Potency entry in assay [1] and in assay [2] was “inactive” in each case.
Turning to `O=C(O)CC(O)(CC(=O)O)C(=O)O`, the Potency result in assay [1] and in assay [2] was “inactive” throughout.
With `CC1C(=O)C[C@]2(C(C)C)C[C@H]12` (stereo not given in full), the Potency entry in assay [1] and in assay [2] was “inactive” in each case.
As to `CCNc1nc(NC(C)C(C)C)nc(SC)n1` (stereo not given), the Potency entry in assay [1] and in assay [2] was “inactive” throughout.
On to `S=C=Nc1ccccc1`, for which the Potency entry in assay [1] and in assay [2] was “inactive” each time.
For the compound `CCC1(C2=NCCN2)Cc2ccccc2O1` (stereo not given), the Potency entry in assay [1] and in assay [2] was “inactive” in each case.
For the compound `CCOP(=O)(OCC)SCCSCC`, the Potency entry in assay [1] and in assay [2] was “inactive” each time.
With `O=[N+]([O-])O`, the Potency result in assay [1] and in assay [2] was “inactive” in each case.
In the case of `COP(=S)(OC)Oc1cc(Cl)c(I)cc1Cl`, the Potency entry in assay [1] and in assay [2] was “inactive” each time.
As for `CCNc1nc(Cl)nc(NC(C)C)n1`, the Potency entry in assay [1] and in assay [2] was “inactive” throughout.
With `CCCCOC(=O)c1ccccc1C(=O)OCCCC`, the Potency result in assay [1] and in assay [2] was “inactive” throughout.
Regarding `CCCCCCCCCCCCBr`, the Potency result in assay [1] and in assay [2] was “inactive” throughout.
Regarding `Cc1ccccc1O`, the Potency result in assay [1] and in assay [2] was “inactive” each time.
As to `CC(C)C#N`, the Potency entry in assay [1] and in assay [2] was “inactive” in each case.
On to `N#CCCC(Br)(C#N)CBr` (stereo not given), for which the Potency entry in assay [1] and in assay [2] was “inactive” in each case.
Regarding `O=C(Cc1ccccc1)OCc1ccccc1`, the Potency entry in assay [1] and in assay [2] was “inactive” throughout.
`CN(C)CCc1c[nH]c2cccc(O)c12`: the Potency entry in assay [1] and in assay [2] was “inactive” throughout.
In the case of `CCCCCCCCCc1ccc(O)cc1`, the Potency result in assay [1] and in assay [2] was “inactive” throughout.
As for `O=C1OC(c2ccc(O)c(S(=O)(=O)O)c2)(c2ccc(O)c(S(=O)(=O)O)c2)c2c(Br)c(Br)c(Br)c(Br)c21`, the Potency result in assay [1] and in assay [2] was “inactive” throughout.
For the compound `CC(C(=O)c1ccccc1)N(C)C` (stereo not given), the Potency result in assay [1] and in assay [2] was “inactive” in each case.
On to `CN1CCN(C(=O)O[C@H]2c3nccnc3C(=O)N2c2ccc(Cl)cn2)CC1`, for which the Potency result in assay [1] and in assay [2] was “inactive” throughout.
As for `CCCC[N+]1(C)CCCC1` (tested in a mixture with another compound), the Potency result in assay [1] and in assay [2] was “inactive” throughout.
For the compound `CN=C=S`, the Potency entry in assay [1] and in assay [2] was “inactive” in each case.
In the case of `NC1=NC(=O)C(c2ccccc2)O1` (stereo not given), the Potency result in assay [1] and in assay [2] was “inactive” throughout.
Regarding `CCCCCCCCCCCCCCC(Br)C(=O)O` (stereo not given), the Potency entry in assay [1] and in assay [2] was “inactive” throughout.
`CC(C)(CCl)C(=O)Cl`: the Potency result in assay [1] and in assay [2] was “inactive” each time.
As to `CN1COCN(Cc2cnc(Cl)s2)/C1=N\[N+](=O)[O-]`, the Potency result in assay [1] and in assay [2] was “inactive” each time.
Turning to `CCSC(=O)N1CCCCCC1`, the Potency result in assay [1] and in assay [2] was “inactive” each time.
